The source of these data is PubChem BioAssay AID1851 (National Center for Advancing Translational Sciences (NCATS), 2009).

“And” between values parts separate entries of the source, which are not always exact repeats. Equal values may be shown once. In all, about 16,000 compounds went through this assay and about 5,700 (36%) were called active. Inconclusive results (about 24%) are left out. The call rests on the fitted dose curve; in most records, active means well fitted curve in the direction sought with a large enough effect; inconclusive means small, poorly fitted or top-dose-only effect, or effect the other way; inactive means no such curve, though single readings can be large or run the other way. The list shows a part of the results.
On the % scale 0 is the no-effect control and ±100 the full control effect.

The target of this experiment is Cytochrome P450 1A2 (Homo sapiens) (UniProt P05177). The experiment can be described thus: Cytochrome panel assay with activity outcomes. The settings on record: recombinant CYP, pro-luciferin dealkylation, luminescence, p450-cyp1a2; series mostly up to 57.1 µM.
Chain of Cytochrome P450 1A2 (Homo sapiens) (P05177 whole entry, looked up): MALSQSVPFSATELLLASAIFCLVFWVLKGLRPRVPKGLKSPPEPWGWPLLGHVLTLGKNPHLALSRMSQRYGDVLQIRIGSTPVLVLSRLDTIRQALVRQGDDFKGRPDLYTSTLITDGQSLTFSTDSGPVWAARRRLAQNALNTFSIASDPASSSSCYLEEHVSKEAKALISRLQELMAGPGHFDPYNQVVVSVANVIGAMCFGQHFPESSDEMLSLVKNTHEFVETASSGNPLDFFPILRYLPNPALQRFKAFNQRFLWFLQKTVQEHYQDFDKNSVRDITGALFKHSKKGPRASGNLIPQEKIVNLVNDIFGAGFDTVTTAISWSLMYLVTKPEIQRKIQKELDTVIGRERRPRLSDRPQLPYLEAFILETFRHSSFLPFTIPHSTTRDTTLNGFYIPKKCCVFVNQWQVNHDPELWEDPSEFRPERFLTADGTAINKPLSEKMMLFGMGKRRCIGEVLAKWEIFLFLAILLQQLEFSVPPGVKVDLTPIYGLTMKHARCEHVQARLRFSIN
With `CS(=O)(=O)Nc1cccc(-c2nc(Nc3ccncc3)c3ccccc3n2)c1`, the half-maximal activity concentration (AC50) (in general, the concentration giving half of the maximal activity seen) is 631 nM (active).

Turning to `CO[C@@H]1COC(=O)[C@H](Cc2ccccc2)NC(=O)C/C=C\[C@@H](C)[C@H](OC)COC(=O)[C@@H](C)NC(=O)C/C=C\[C@H]1C`, the activity, negative = inhibition is -3.56% [at 11.4 µM] (inactive) and 1.16% [at 11.4 µM] (inactive).

Regarding `CC(=O)NS(=O)(=O)c1ccc(NC(=S)NC(=O)C(C)(C)C)cc1`, the AC50 result is “inactive”.

As to `CCNc1ncc2nc(-c3cc(F)cc(F)c3)c(=O)n(C)c2n1`, the AC50 was 2000 nM (active).

`Cn1c(=O)c2c3c(sc2n2cnnc12)CCC3`: the half-maximal activity concentration (AC50) is 8910 nM (active).

Regarding `CCC/C=C(\CCC)C(NS(=O)(=O)c1ccc(C(F)(F)F)cc1)c1ccc(-c2ccccc2)cc1` (centres undefined), the AC50 result was “inactive”.

As for `C=C1CC[C@H](O)C/C1=C/C=C1\CCC[C@]2(C)[C@H]1CC[C@H]2[C@@H](C)/C=C\[C@@H](C)C(C)C`, the AC50 entry is “inactive”.

Regarding `Cc1cc(N)n2ncc(-c3ccc(Cl)cc3)c2n1`, the half-maximal activity concentration (AC50) is 1260 nM (active).

On to `CN(C)CC(C)(C)CN1c2ccccc2Sc2ccccc21`, for which the activity, negative = inhibition was -17.7% [at 11.4 µM] (inactive).

Take `Nn1c(SCC(=O)N2CCOCC2)nnc1-c1ccccc1Cl`: the AC50 result is “inactive”.

Consider `Cc1ccc(N[C@H](c2ccccc2)c2ccc3cccnc3c2O)cc1`, for which the activity, negative = inhibition is -24.5% [at 2.29 µM] (inactive).

With `CCC(C)n1nnc2c(=O)oc3ccccc3c21` (centres undefined), the AC50 is 708 nM (active).

Consider `CCOC(=O)Oc1c(OC)cc(C(=O)O[C@H]2C[C@H]3CN4CCc5c([nH]c6cc(OC)ccc56)[C@@H]4C[C@H]3[C@@H](C(=O)OC)[C@@H]2OC)cc1OC`, for which the activity, negative = inhibition is -4.49% [at 25.6 µM] (inactive).

As for `S=c1[nH]c2cc(Cl)ccc2s1`, the AC50 was 2000 nM (active).

Turning to `O=C(Nc1c(C(=O)N2CCCCC2)cnn1-c1ccccc1)c1ccco1`, the AC50 result was “inactive”.

On to `CC(=O)OC[C@@H]1O[C@H](CCON=C(C)C)C=C[C@@H]1OC(C)=O`, for which the activity, negative = inhibition was 4.98% [at 11.4 µM] (inactive).

For the molecule `CC(C)c1ccc(/C=C2\C=C(c3ccc4ccccc4c3)OC2=O)cc1`, the activity, negative = inhibition was -24.7% [at 2.29 µM] (inactive).

Regarding `CCCC(=O)Nc1cc(-c2cn3cccnc3n2)ccc1OC`, the AC50 was 100 nM (active).

For the molecule `COc1ccc(CC(NC(C)=O)C(=O)NC2CCN(C(=O)Nc3ccc(Cl)cc3)CC2)cc1OC` (centres undefined), the AC50 result was “inactive”.

Turning to `N[C@@H](C(=O)O)[C@H](CC(=O)O)c1ccc(Cl)cc1`, the AC50 result was “inactive”.

On to `CC(=O)Nc1cccc(N2C(=O)CCC2=O)c1`, for which the AC50 result was “inactive”.

Turning to `CC1(c2ccccc2)NC(=O)N(CC(=O)NCCC2=CCCCC2)C1=O` (centres undefined), the AC50 is 11200 nM (active).

For `COC(=O)[C@@]1(Cc2ccc(OC)cc2)[C@@H]2[C@@H](CC(=O)[C@H]2CC(=O)C(=O)N2CCCC2)CN1C(=O)c1ccccc1`, the AC50 entry was “inactive”.

Take `COC(=O)CNC(c1ccccc1Cl)c1cc(Br)ccc1NC(=O)CCN1CCOCC1` (centres undefined): the AC50 result was “inactive”.

For the molecule `CCCc1cc(=O)oc2cc(OCC(=O)N3CCc4ccccc43)ccc12`, the AC50 result is “inactive”.

With `COc1ccc(CNc2ccnc(-c3c(C)noc3C)n2)c(OC)c1`, the AC50 was 1260 nM (active).

As to `Nc1nc(-c2ccccc2)cc(-c2ccccc2O)n1`, the AC50 was 631 nM (active).

In the case of `Cn1c(=O)cnc2cnc(Nc3ccccc3)nc21`, the concentration at half-maximal activity (AC50) is 2000 nM (active).

As to `Cc1cccc(OCC(=O)N2CCC(N3CCCCCC3)CC2)c1`, the AC50 entry is “inactive”.

Regarding `c1ccc2cc(Sc3ncnc4c3oc3ccccc34)ccc2c1`, the concentration at half-maximal activity (AC50) is 1580 nM (active).

For the molecule `CC(C)[C@H](CO)Nc1nc(Nc2cc(N)cc(Cl)c2)c2ncn(C(C)C)c2n1`, the AC50 is 501 nM (active).

With `COc1ccccc1N1CCN(Cc2cc(=O)n3ccsc3n2)CC1`, the AC50 result is “inactive”.

Regarding `COc1cc(CNn2nnnc2N)ccc1OCc1c(Cl)cccc1Cl`, the AC50 is 7080 nM (active).

Regarding `Cc1ccc(NC(=O)c2cc(NC(=O)CCCC(=O)O)ccc2Cl)cc1Cl`, the AC50 entry was “inactive”.

Turning to `O=C(c1cnccn1)N1CCC[C@@]2(CCN(c3ncccn3)C2)C1`, the AC50 entry is “inactive”.

Take `CCCCC[C@H](CC(=O)NO)C(=O)N[C@@H](C(=O)N1CCC[C@H]1CO)C(C)C`: the AC50 entry is “inactive”.

For the molecule `COC(=O)[C@@]1(Cc2ccc(F)cc2)[C@@H]2[C@@H](CC(=O)[C@H]2CC(=O)C(=O)N(C)C)CN1C(=O)c1ccccc1`, the AC50 result is “inactive”.

Consider `c1ccc(-c2nc(NCc3cccnc3)c3ccccc3n2)cc1`, for which the AC50 was 1120 nM (active).

For the molecule `O=C(Nc1nccs1)c1sc2cc(Cl)ccc2c1Cl`, the concentration at half-maximal activity (AC50) is 112 nM (active).

For the molecule `O=C(O)CP(=O)(O)O`, the AC50 result is “inactive”.

Regarding `Cc1ccccc1-c1cc(-c2ccccc2O)on1`, the half-maximal activity concentration (AC50) was 2510 nM (active).

On to `C/C(=C\C(=O)c1ccc(Br)cc1)NCc1ccc2c(c1)OCO2`, for which the AC50 is 1410 nM (active).

Turning to `CC(=O)N1CCN(c2nc(C)nc3sc4c(c23)CCC(C)C4)CC1` (centres undefined), the AC50 is 15800 nM (active).

In the case of `CNc1ncncc1-c1ccccc1C(F)(F)F`, the AC50 result was “inactive”.

With `COc1ccc2[nH]cc(CCNc3cc(-c4ccccc4C(F)(F)F)ncn3)c2c1`, the concentration at half-maximal activity (AC50) was 10000 nM (active).

Consider `O=C(c1ccco1)N1CCC[C@@]2(CCN(Cc3nccs3)C2)C1`, for which the AC50 entry is “inactive”.

For `Cc1ccc(-n2c(=O)c3sccc3n(CC(=O)NCc3ccco3)c2=O)cc1F`, the AC50 result was “inactive”.

Take `C[n+]1cc(-c2ccccc2)n2c1CCCCC2`: the AC50 entry is “inactive”.

As to `O=C(O)[C@@H]1[C@H](C(=O)O)[C@H]2C(=O)C=C[C@H]1N2Cc1ccccc1`, the activity, negative = inhibition is -3.91% [at 2.29 µM] (inactive).

Take `O=S(=O)(c1ccccc1)N1CCC2(CCN(Cc3ccncc3)CC2)CC1`: the AC50 result was “inactive”.

For the molecule `Nc1nc(N)[n+]([O-])c(N)c1NCO`, the activity, negative = inhibition is -6.17% [at 11.4 µM] (inactive).

As to `CC(=O)O[C@]1(C(C)=O)CC[C@@H]2[C@@H]3C=C(C)C4=CC(=O)CC[C@@]4(C)[C@H]3CC[C@]21C`, the AC50 entry was “inactive”.

For the molecule `CCN(CC)C(=O)c1cc2cc([N+](=O)[O-])ccc2s1`, the AC50 was 2000 nM (active).

As for `C(=N\N(c1ccccc1)c1ccccc1)/c1ccc2c(c1)OCO2`, the AC50 was 2000 nM (active).

`COc1ccc(CCN=CC2=C(O)CC(C)(C)CC2=O)cc1`: the AC50 result was “inactive”.

For `CN(CC(=O)O)Cc1c(O)c(Cl)cc(Cl)c1Cl`, the activity, negative = inhibition was -0.983% [at 2.29 µM] (inactive).

For the molecule `CN(C)CCN1C(=O)C(O)=C(C(=O)c2cc3ccccc3o2)C1c1ccccn1` (centres undefined), the AC50 result is “inactive”.

As to `Oc1ccccc1-c1cc(-c2ccccc2)no1`, the half-maximal activity concentration (AC50) was 1260 nM (active).

Take `O=C(c1csnn1)N1CCC2(CC1)CCN(C(c1ccccc1)c1ccccc1)CC2`: the AC50 entry was “inactive”.

For the molecule `COc1ccc(CC(=O)NC(=S)Nc2ccc(S(=O)(=O)NC(C)(C)C)cc2)cc1`, the AC50 entry was “inactive”.

Consider `O=C(COc1ccc(Cl)cc1)NCCC1=CCCCC1`, for which the concentration at half-maximal activity (AC50) was 11200 nM (active).

As for `Cc1ccc(Nc2ccc(-n3ccnc3)nn2)cc1C`, the AC50 was 158 nM (active).

For `C[C@@H]1CCN=C(N)S1`, the AC50 entry was “inactive”.

Consider `O=C(Nc1ccccc1Cl)c1ccn[nH]1`, for which the AC50 is 794 nM (active).

On to `Cc1nn(C)c(Cl)c1NC(=O)OCc1ccc(F)cc1`, for which the concentration at half-maximal activity (AC50) was 14100 nM (active).

With `COc1ccc(CC(=O)Nc2ccc(-c3nnc(-c4ccccc4)o3)cc2)cc1`, the AC50 entry is “inactive”.

Turning to `CC1(C)CC(=O)c2cnc(N)nc2C1`, the AC50 entry was “inactive”.

Turning to `CCOc1ccc(CC(=O)C2C(=O)CCCC2=O)cc1OCC`, the concentration at half-maximal activity (AC50) was 10000 nM (active).

Regarding `COc1ccccc1-c1cncnc1NCc1cccs1`, the AC50 was 3160 nM (active).

Turning to `C[C@@H](CNC(N)=O)NC(N)=O`, the activity, negative = inhibition was -12.2% [at 11.4 µM] (inactive).

For `COc1ccc(-c2cc(C(F)(F)F)nc(NC3CCCC3)n2)cc1OC`, the concentration at half-maximal activity (AC50) was 2820 nM (active).

With `O=C(CC1CCCC1)Nc1ccc2c(c1)CCC2`, the AC50 is 15800 nM (active).

Take `CSc1nc(Oc2ccc(=O)[nH]n2)nc(N(C)C)n1`: the AC50 entry was “inactive”.

For the molecule `COc1ccc(Oc2ncc3nc(CCc4ccccc4)c(=O)n(C4CC4)c3n2)cc1`, the AC50 was 12600 nM (active).

Turning to `CC(C)C[C@H](NC(=O)[C@@H](O)[C@H](N)Cc1ccccc1)C(=O)O`, the AC50 entry is “inactive”.

Consider `COc1cnc(-c2ccccc2)nc1Oc1cccc(C)c1`, for which the AC50 was 3160 nM (active).

`Cc1ccc(-c2nn(-c3ccccc3)cc2CSC(=N)N)cc1`: the AC50 was 12600 nM (active).

Regarding `Cn1c(C(=O)O)c(CC(=O)NCC2COc3ccccc3O2)c2ccccc21` (centres undefined), the AC50 result was “inactive”.

`CCOc1ccc(OCC)c(-c2c(=O)n(OCc3ccc(C(C)(C)C)cc3)c3ccccc3[n+]2[O-])c1`: the AC50 result is “inactive”.

On to `O=C(CN1CCN(c2ncccn2)CC1)NCCC1=CCCCC1`, for which the concentration at half-maximal activity (AC50) was 1580 nM (active).

Take `O=C(O)CCCCn1ccc(=O)[nH]c1=O`: the activity, negative = inhibition is -6.18% [at 11.4 µM] (inactive).

With `CCOC(=O)c1cnc(-c2ccccc2)nc1Oc1ccc(Cl)cc1`, the AC50 is 200 nM (active).

Turning to `CCOc1ccc(NC(=O)CN2CCN(S(=O)(=O)c3ccc(Cl)cc3)CC2)cc1`, the concentration at half-maximal activity (AC50) is 25100 nM (active).

Consider `Cc1ccc2c(c1)N(CCC(=O)NCCN1CCOCC1)C(=O)CO2`, for which the AC50 entry was “inactive”.

Take `CN1CCN(c2ccc([N+](=O)[O-])cc2NC(=O)c2ccccc2Cl)CC1`: the AC50 result was “inactive”.

In the case of `CC(C)CN1CCC2(CC1)CCN(C(=O)c1ccncc1)CC2`, the AC50 result was “inactive”.

With `CCOc1cccc(OCCCNCCCOC)c1`, the AC50 is 8910 nM (active).

Consider `Cc1cc(C)nc(SCc2nnc(SCC(N)=O)n2Cc2ccco2)n1`, for which the AC50 result was “inactive”.

As to `O=C(Cn1cc(C(=O)c2ccco2)c2ccccc21)NCc1ccco1`, the half-maximal activity concentration (AC50) is 11200 nM (active).

`CCOc1ccc2nc(C)cc(Nc3ccc4c(c3)OCCO4)c2c1`: the half-maximal activity concentration (AC50) is 4470 nM (active).

With `C#CCSc1nncn1C(=O)/C=C/c1ccccc1`, the AC50 is 15800 nM (active).

For `CN(C)Cc1ccc(-c2cc3onc(-c4ccccc4)c3c(=O)n2C)cc1`, the activity, negative = inhibition is -13.3% [at 11.4 µM] (inactive).

On to `CCCc1cc(=O)oc2cc(OCc3cc(OC)c(OC)c(OC)c3)c(Cl)cc12`, for which the AC50 result was “inactive”.

Turning to `CN(C(=O)c1c(O)c2ccccc2n(C)c1=O)c1ccccc1`, the AC50 entry was “inactive”.

In the case of `Oc1cc(O)cc(/C=C\c2ccc(O)c(O)c2)c1`, the AC50 is 5010 nM (active).

With `Cc1nc(NC(=O)c2ccccc2)sc1-c1csc(Nc2cccc(F)c2)n1`, the AC50 was 11200 nM (active).

Regarding `CCOc1ncccc1C(=O)OCC(=O)Nc1cc(C)ccc1C`, the half-maximal activity concentration (AC50) is 10000 nM (active).

As for `CCOC(=O)c1cnc(-c2ccccc2)nc1Oc1ccccc1`, the half-maximal activity concentration (AC50) is 631 nM (active).

In the case of `COC(=O)CSc1nnc(C)n1-c1cccc(OC)c1`, the AC50 entry is “inactive”.
